Measured values published in the supplement of paper PMC10981050.
Values joined by “and” are separate entries in the source; they are usually repeats but may differ in a detail not shown here. Identical values can stand only once. Counter-ions that a name gives are not always drawn.

Legend:
Assay in all cases: cell viability relative to vehicle control; higher = less cytotoxic
Settings in all cases: 10 µM
K562 = test system: K562
In short: (§1)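 Mutant clones made by CRISPR editing and their isogenic wild-type counterparts, from four leukaemia lines, were exposed to a single 10 µM dose of each library compound for 48 h. The supernatant was then removed and CellTiter-Glo luminescence was read. Viability was reported as percent of the on-plate vehicle control.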

MARIMO = test system: MARIMO
In short: as §1

MOLM14 = test system: MOLM14
In short: as §1

OCI-AML2 = test system: OCI-AML2
In short: as §1

SMILES	cell viability (K562; SRSF2 genotype: SRSF2 P95H/wt)	cell viability (K562; SRSF2 genotype: SRSF2 wt/wt) [%]	cell viability (MARIMO; SRSF2 genotype: SRSF2 P95H/wt) [%]	cell viability (MARIMO; SRSF2 genotype: SRSF2 wt/wt) [%]	cell viability (MOLM14; SRSF2 genotype: SRSF2 P95H/wt) [%]	cell viability (MOLM14; SRSF2 genotype: SRSF2 wt/wt) [%]	cell viability (OCI-AML2; SRSF2 genotype: P95H/wt) [%]	cell viability (OCI-AML2; SRSF2 genotype: wt/wt) [%]
C[C@H](CCC(=O)O)[C@H]1CC[C@H]2[C@@H]3CC[C@@H]4C[C@H](O)CC[C@]4(C)[C@H]3CC[C@]12C [Lithocholic acid]	102% and 101%	101	106	113	98.9	104	107	112
CNc1cccc(CCOc2ccc3c(c2)CN(CC(F)(F)F)C(=O)[C@H](CC(=O)O)C3)n1	101%	91.5	96.1	102	97.7	98.6	100	106
OC(c1cc(-c2ccc(Cl)cc2)nc2ccccc12)C1CCCCN1 (configuration not stated) [Vacquinol-1]	0.22% and 0.74%	0.11	0.1	0.17	0.03	0.14	0.05	0.39
NC(=O)c1cnc2[nH]ccc2c1N[C@@H]1[C@@H]2CC3C[C@H]1C[C@@](O)(C3)C2	89.4% and 109%	98.6	70.9	71.5	13.2	9.06	15.3	19.3
Fc1ccc(Cl)cc1-c1nc(Nc2ccncc2)c2nccnc2n1	86.8% and 88.9%	79.9	92.1	104	108	96	104	103
O=S(=O)(c1cccc2cnccc12)N1CCCNCC1 [Fasudil HCl (HA-1077)]	97.2% and 90.4%	94	81.6	92.8	75	94.4	70.3	75.3
N#CC(=Cc1cn(-c2ccccc2)c2ccccc12)C(=O)O	111% and 90.4%	93.5	86.3	94.5	89.2	97.2	91	95.4
COc1cc(Br)c(Nc2nc(-c3c(C)nc4ncccn34)cs2)c(Br)c1	20.6% and 23.8%	24	14.7	19.2	16	10.7	2.76	8.07
CNC(=O)c1ccccc1Sc1ccc2c(/C=C/c3ccccn3)n[nH]c2c1 [Axitinib]	8.75% and 13.3%	14	57	65.2	29.5	15.3	36.9	34
COc1cc(O)c2c(c1)oc(=O)c1c3cc(O)c(O)cc3oc21 [Wedelolactone]	84.6% and 90.9%	76.1	87.2	102	61.3	67.2	68.3	82.1
CN1CCc2c(c3ccccc3n2Cc2ccc(C(=O)NO)cc2)C1 [Tubastatin A hydrochloride]	77.4% and 88.8%	84.6	67	66.5	43.8	43.6	51.1	49.9
O=C([O-])c1ccccc1.[Na+] [Sodium benzoate]	86.9% and 85.9%	86.1	83.9	90.9	93	89.5	86	97.5
CN(C)CCc1c[nH]c2ccc(C[C@H]3COC(=O)N3)cc12 [Zolmitriptan (Zomig)]	96.7% and 103%	104	107	102	99.4	104	108	101
COc1ccc(/C=C/c2cc(OC)cc(=O)o2)cc1 [Yangonin]	108% and 102%	104	97.7	99.3	115	114	94.1	98.2
NCCc1c[nH]cn1 [Histamine]	96.1% and 97.6%	91.1	84	93	56	63.6	81.6	82.4
CC(C(=O)Nc1cccc(/N=C/c2c(O)ccc3ccccc23)c1)c1ccccc1 (configuration not stated) [Salermide]	82.7% and 84.2%	83.2	90.8	93.8	104	101	88.6	90.3
C[C@H](NCc1ccc(OCc2cccc(F)c2)cc1)C(N)=O	102%	99.9	105	102	98.2	98.2	115	106
CCN(CC)c1ccc2c(-c3ccccc3C(=O)O)c3ccc(=[N+](CC)CC)cc-3oc2c1 [Rhodamine B]	51.1% and 54.3%	53	51.3	59.4	48.5	61	58.7	49.6
O=C(c1cc(Cc2n[nH]c(=O)c3ccccc23)ccc1F)N1CCN(C(=O)C2CC2)CC1	92.6% and 101%	97.2	84	96.1	59.4	31	44.6	58
Cc1nc2ccc(NC(=O)Nc3ccnc4cccnc34)cc2o1	99.3% and 105%	98.3	96.4	89.9	104	107	88.2	96.4

SMILES	cell viability (K562; SRSF2 genotype: SRSF2 P95H/wt)	cell viability (K562; SRSF2 genotype: SRSF2 wt/wt) [%]	cell viability (MARIMO; SRSF2 genotype: SRSF2 P95H/wt) [%]	cell viability (MARIMO; SRSF2 genotype: SRSF2 wt/wt) [%]	cell viability (MOLM14; SRSF2 genotype: SRSF2 P95H/wt) [%]	cell viability (MOLM14; SRSF2 genotype: SRSF2 wt/wt) [%]	cell viability (OCI-AML2; SRSF2 genotype: P95H/wt) [%]	cell viability (OCI-AML2; SRSF2 genotype: wt/wt) [%]
CC(NC(=O)C(O)c1cc(F)cc(F)c1)C(=O)NC1C(=O)N(C)c2ccccc2-c2ccccc21 (configuration not stated)	99.5% and 96.4%	99.2	96.1	97.8	102	105	98.7	96.8
CC1(C)S[C@@H]2[C@H](NC(=O)Cc3ccccc3)C(=O)N2[C@H]1C(=O)O [Penicillin G Sodium]	100% and 92%	99.5	98.5	107	96.9	103	91.9	109
COC(=O)c1cc(OC)c(O)c(OC)c1 [Methyl syringate]	101% and 87.8%	91.2	94	102	89.2	92.3	96.8	101
C[C@@H]1O[C@@H](O[C@H]2[C@H](O[C@H]3CC[C@@]4(C)[C@@H](CC[C@]5(C)[C@@H]4CC=C4[C@@H]6CC(C)(C)CC[C@]6(C(=O)O)CC[C@]45C)[C@]3(C)CO)OC[C@H](O[C@@H]3O[C@H](CO)[C@@H](O)[C@H](O)[C@H]3O)[C@@H]2O)[C@H](O)[C@H](O)[C@H]1O [Pulsatilla saponin D]	0.56% and 0.59%	0.55	0.46	0.67	0.5	0.59	0.5	0.54
CC(=O)OCC(=O)[C@@]1(O)CC[C@H]2[C@@H]3CCC4=CC(=O)C=C[C@]4(C)[C@H]3[C@@H](O)C[C@@]21C [Prednisolone acetate (Omnipred)]	87.3% and 81.8%	84.8	86.1	84	80.5	80.3	73.3	87
CC1(C)CCC(CN2CCN(c3ccc(C(=O)NS(=O)(=O)c4ccc(NCC5CCOCC5)c([N+](=O)[O-])c4)c(Oc4cnc5[nH]ccc5c4)c3)CC2)=C(c2ccc(Cl)cc2)C1 [Venetoclax (ABT-199, GDC-0199)]	79% and 81.2%	76	0.58	6.31	1.63	7.23	1.25	10.2
CO[C@H]1O[C@@H]2O[C@@]3(C)CC[C@H]4[C@H](C)CC[C@@H]([C@H]1C)[C@@]24OO3 [Artemether]	84.4% and 83.7%	80.4	81	90.5	85.6	90.1	86.3	86.6
CN1CC[C@@H](c2c(O)cc(O)c3c(=O)cc(-c4ccccc4Cl)oc23)[C@@H]1CO	5.12% and 15.8%	7.55	7.83	3.59	2.24	0.71	1.64	13.3
CC(C)CCn1c(CN2CCN(C(=O)C3CC3)CC2)nc2c1c(=O)n(C)c(=O)n2C	105% and 116%	112	99.7	102	105	104	114	116
N#CC(=C(O)c1ccc(Cl)cc1Cl)c1nc2ccccc2c(=O)[nH]1 [HPI-4 (Ciliobrevin A)]	91.5% and 92.8%	93.6	98.9	97	92.1	87.2	106	99.5
Cc1nc(NC(=O)N2CCC[C@H]2C(N)=O)sc1-c1csc(C(C)(C)C)n1	98.3% and 99.5%	89.9	64.9	63.3	72	86.6	61.8	61.9
COc1c(N2C[C@@H]3CCCN[C@@H]3C2)c(F)cc2c(=O)c(C(=O)O)cn(C3CC3)c12 [Moxifloxacin]	94.1% and 92.9%	90.2	93.9	99.8	95.3	96.4	86.8	90.4
CO[C@@H](C)Cn1c(=O)n(C)c2cnc3ccc(-c4cncc(C(C)(C)O)c4)cc3c21	34.4% and 40.7%	35	38.5	35.8	18.6	19.2	5.3	13.6
CCN(CC)CCCC(C)Nc1c2ccc(Cl)cc2nc2ccc(OC)cc12 (configuration not stated) [Quinacrine Dihydrochloride Dihydrate]	2.28% and 4.46%	2.17	1.66	2.15	0.54	0.64	0.59	0.97
O=C(O)c1ccc(-c2ccc(C=C3SC(=S)N(Cc4ccccc4)C3=O)o2)cc1 [Leukadherin-1]	89.1% and 83.5%	82.9	85.4	96.4	82.3	91.9	89	112
CC(C)=CCC[C@](C)(O[C@@H]1O[C@H](CO[C@@H]2O[C@@H](CO)[C@H](O)[C@H]2O)[C@@H](O)[C@H](O)[C@H]1O)[C@H]1CC[C@]2(C)[C@@H]1[C@H](O)C[C@@H]1[C@@]3(C)CC[C@H](O[C@@H]4O[C@H](CO)[C@@H](O)[C@H](O)[C@H]4O[C@@H]4O[C@H](CO)[C@@H](O)[C@H](O)[C@H]4O)C(C)(C)[C@@H]3CC[C@]12C [Ginsenoside Rc]	103% and 101%	100	99.1	101	110	99.2	104	93.5
O=S(=O)(O)CCSSCCS(=O)(=O)O [Dimesna]	107% and 101%	95	99.3	103	96.3	99.6	106	105
O=C1Nc2ccccc2C1=O [Isatin]	97.1% and 106%	100	101	105	103	105	106	96.5
O=C(CCCN1CCC(O)(c2ccc(Cl)cc2)CC1)c1ccc(F)cc1 [Haloperidol (Haldol)]	87.7% and 94.9%	94.5	73.9	85.3	84.8	91	84.2	91
